# PubChem BioAssay AID720486 (Milwaukee Institute for Drug Discovery, 2013)
# The list shows a part of the results. Values without a mark were called inactive. Active and inactive are the calls of the source.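 The calls were made as follows: active = inhibition of at least 50%; inactive = the rest.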
# Biological target: Single-stranded DNA-binding protein (Escherichia coli (strain K12)) (UniProt P0AGE0)
# Experiment: E. coli SSB-DNA binding inhibitors, counter-screen for HCV NS3 helicase inhibitor project, biochemical, fluorescence polarization, selected ChemBridge compounds (AID 720486);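 also: displacers lower Cy5 polarization so higher inhibition means more SSB displaced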
# Conditions: E. coli SSB binding Cy5-dT15, fluorescence polarization; at 100 µM; stronger effect = higher value
# Chain of Single-stranded DNA-binding protein (Escherichia coli (strain K12)) (P0AGE0 whole entry, looked up): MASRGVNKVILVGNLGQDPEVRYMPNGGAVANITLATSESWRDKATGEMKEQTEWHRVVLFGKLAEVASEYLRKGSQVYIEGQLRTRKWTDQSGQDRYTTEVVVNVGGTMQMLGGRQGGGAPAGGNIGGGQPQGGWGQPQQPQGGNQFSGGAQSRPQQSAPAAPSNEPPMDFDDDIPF
row,SMILES,inhibition
1,CCN(CC)c1ccc(C=C2C(=O)N(C)C(=O)N(C)C2=O)c(O)c1,30.8%
2,Cc1ccc(C(=O)C[n+]2cc(-c3ccccc3)n3c2CCCCC3)cc1,5.34%
3,CC(C)(C)N1C(=O)NC(=O)C(=Cc2cccs2)C1=O,11.4%
4,COc1cc(/C(O)=C(\C#N)c2nc3ccccc3n2C)cc(OC)c1OC,10.2%
5,CCN(CC)c1ccc(NC(=O)/C(=C\c2ccccc2)NC(C)=O)cc1,55.1% (active)
6,N#Cc1c(N)nc2sc(C(=O)Nc3ccccc3)c(N)c2c1-c1ccco1,16.3%
7,O=C1NC(=O)C(=Cc2cc([N+](=O)[O-])cc(Br)c2O)C(=O)N1,51.5% (active)
8,COc1ccc(C(=O)Oc2ccc3oc(=O)cc(C)c3c2)cc1OC,12.6%
9,Cc1ccc(C(=O)NCCNc2ccc([N+](=O)[O-])cc2)cc1,34.5%
10,O=c1c2c(nc3cc(-c4cccc(F)c4)[nH]n13)CCS2,84.2% (active)
11,COc1cc(C=C2C(=O)NC(=O)NC2=O)ccc1OCCOc1ccc([N+](=O)[O-])cc1,19.9%
12,C=CCN1C(=O)/C(=C\c2cc(OC)c(O)c([N+](=O)[O-])c2)C(=O)NC1=S,98.8% (active)
13,CCOc1ccc(C=C2C(=O)NC(=O)NC2=O)cc1Cl,19.9%
14,COc1ccc(N2C(=O)C=CC2=O)c([N+](=O)[O-])c1,-5.58%
15,O=C(NC(=S)Nc1ccc(-c2nc3cc(Cl)ccc3o2)cc1)c1ccco1,19.9%
